IL-1B inflam inh: inflammasome signaling inhibition, IL-1 beta readout | THP-1 LPS/ATP IL-1B secretion, AlphaLISA, 16 h; active compounds read low | activity change, % at 57.5 µM | 360,000 tested, 4.7% active; in the data active = activity change below about -50%; inconclusive = mostly about -30% to -49%
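THP-1 cells pretreated 1 hr with compounds (up to 57.5 uM final), then stimulated with LPS (250 ng/mL final) plus ATP (1.25 mM final); secreted IL-1B measured by AlphaLISA after 16 hr, decreased signal indicating inhibition.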
ELG1 DNA repair: inhibitors of ELG1-dependent DNA repair in HEK293T cells; HEK293T ELG1-luciferase reporter, luminescence, 16 h; DNA damage induced by 5-fluorouridine; Potency, µM (series often up to 46.1 µM), for the others: at the highest dose activity change, negative = inhibition, most hits filed as inhibitors; 330,000 tested, 2.3% active; AID 504467; note: potency is the fitted concentration of half-maximal effect; nearly all actives have a fitted effect of over 55% in size
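HEK293T cells expressing luciferase-tagged ELG1 (2,000/well) received 5-Fluorouridine plus compound or DMSO for 16 hr at 37 °C. Luciferase was read by ONE-Glo luminescence after 30 min at room temperature.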
DT40 TDP1 no CPT: qHTS for Inhibitors of human tyrosyl-DNA phosphodiesterase 1 (TDP1): qHTS in cells in absence of CPT; 420,000 tested, 15% active; DT40 Tdp1-/- hTDP1 cells, no CPT, ATP luminescence, 48 h; Potency, µM (top dose mostly 46.2 µM), for the others: top-dose activity change, negative = growth inhibition, actives largely listed as inhibitors; note: potency is the fitted concentration of half-maximal effect; nearly all actives have a fitted effect of over 55% in size
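A cellular qHTS used chicken DT40 cells lacking endogenous Tdp1 but carrying stably transfected human TDP1. Compounds were applied without camptothecin, and cell growth kinetics were judged by ATP-dependent luminescence after ≥48 hr.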
Giardia killer: Giardia lamblia killing; Giardia lamblia trophozoite viability; activity change, % at 7.66 µM, hits read low; 340,000 tested, 0.15% active; in the data active = activity change below about -80%; inconclusive = between about -30% and that limit;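 note: parasites exposed to compound for two days anaerobically before the ATP read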
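Media and compound were dispensed first, then trophozoites at 100 cells/well; plates sat 48 hrs at 37 deg C without oxygen before ATP luminescence reagent was added and read after 15-30 min at room temperature.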
DT40 TDP1 CPT: DT40-hTDP1 cell growth loss with CPT; chicken DT40 Tdp1-/-;hTDP1 cells + 20 nM CPT, ATP luminescence, 48 h; Potency, µM (titrated, usually from 46.2 µM), for the others: at the top dose activity change, negative = growth inhibition, usual class: inhibitors; 420,000 tested, 12% active; AID 686979; note: potency is the fitted concentration of half-maximal effect; nearly all actives have a fitted effect of over 55% in size
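Chicken DT40 Tdp1-/- cells complemented with human TDP1, 400 cells/well, exposed to compounds plus 20 nM camptothecin for at least 48 h at 37 C; viability read as ATP content by CellTiter-Glo luminescence.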
TDP1 block: blocks human tyrosyl-DNA phosphodiesterase 1. 350,000 tested, 0.28% active. recombinant TDP1, AlphaScreen DNA substrate cleavage. Potency, µM (doses to about 130 µM), inactives show at the top dose activity change, negative = inhibition, hits mostly inhibitors. AID 485290. Q9NUW8; note: potency is the fitted concentration of half-maximal effect; nearly all actives have a fitted effect of over 40% in size
Target sequence (Q9NUW8 whole entry, looked up): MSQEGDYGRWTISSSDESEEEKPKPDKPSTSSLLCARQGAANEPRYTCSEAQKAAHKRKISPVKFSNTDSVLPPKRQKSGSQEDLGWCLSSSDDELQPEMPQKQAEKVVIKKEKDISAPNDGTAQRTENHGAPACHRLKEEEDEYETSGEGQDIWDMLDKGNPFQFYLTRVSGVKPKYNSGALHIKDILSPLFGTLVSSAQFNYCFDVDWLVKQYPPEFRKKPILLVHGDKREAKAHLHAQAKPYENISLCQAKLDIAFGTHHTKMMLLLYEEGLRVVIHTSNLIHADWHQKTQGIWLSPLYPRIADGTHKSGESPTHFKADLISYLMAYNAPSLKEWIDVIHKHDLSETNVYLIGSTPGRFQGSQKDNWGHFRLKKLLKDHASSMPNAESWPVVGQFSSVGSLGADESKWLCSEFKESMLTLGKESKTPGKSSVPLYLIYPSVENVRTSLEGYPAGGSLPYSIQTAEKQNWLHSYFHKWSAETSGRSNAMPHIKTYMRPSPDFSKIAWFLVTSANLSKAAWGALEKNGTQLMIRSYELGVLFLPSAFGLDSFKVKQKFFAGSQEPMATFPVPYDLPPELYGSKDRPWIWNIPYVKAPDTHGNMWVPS
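Recombinant E. coli-expressed Tdp1 (1 nM) preincubated with compound 15 min at RT, then 5'-biotin/3'-phosphotyrosine-FITC DNA substrate (15 nM) added for 5 min. AlphaScreen beads (10 ug/ml) added, 10 min RT; tyrosine-FITC cleavage read as signal loss.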
* hit, by the source's call; ? = inconclusive; · = no result given; [ ] = dose if it differs, or a comment. Shown are actives, neighbours in structure and some others; about 19% of the full set was active somewhere. Unless noted, calls come from the whole dose curve; as a rule, active = well fitted curve in the direction sought with a large enough effect; inconclusive = small, poorly fitted or top-dose-only effect, or another doubt; inactive = no such curve, though single readings can be large; an effect the other way counts as inactive or inconclusive. % is set by controls: 0 for no effect and ±100 for the full control effect.

SMILES | IL-1B inflam inh | ELG1 DNA repair | DT40 TDP1 no CPT | Giardia killer | DT40 TDP1 CPT | TDP1 block
CCc1ccc(NC(=O)c2cc(S(=O)(=O)N3CCCCCC3)ccc2F)cc1 | · | · | 18.4µM* | · | ? | 5.2%
Cc1nc(NCc2cnn(C)c2C)sc1-c1ccn(CC2COc3ccccc3O2)n1 (centres undefined) | · | · | ? | · | -6.4%[9.04 µM] | ·
CC(NCc1cc(Br)ccc1OCC(=O)NCc1ccccc1)c1ccccc1 (centres undefined) | -68.0* | ? | ? | -5.3 | ? | -4.8%
COCC(=O)N1CCC2CC1c1c(-c3ccc(C(F)(F)F)cc3)cccc12 (centres undefined) | 3.7 | · | ? | 8.9 | 23.1µM* | ·
CCCCn1c(N)c(N(CC(C)C)C(=O)CSCC(=O)Nc2ccc(OC)cc2)c(=O)[nH]c1=O | 4.0 | 0.0% | 6.7% | -5.0 | 0.6% | ·
CC1(C(=O)Nc2ccc3nc[nH]c3c2)CCN1C(=O)C/C=C/c1ccccc1 (centres undefined) | -20.7 | · | ? | · | ? | ·
COc1ccc2cc(CCNS(=O)(=O)c3c(C)cc(C)cc3C)c(=O)[nH]c2c1 | 12.5 | -9.6% | -23.7% | -17.0 | ? | ·
S=C1NCCc2ccc(Cl)cc2C1c1ccccc1 (centres undefined) | 5.8 | -0.5% | 23.1µM* | -9.5 | ? | 5.0%
CCOc1ccc(/C=C(\C(=O)O)c2ccc(S(=O)(=O)N3CCCCC3)s2)cc1OC | -7.9 | 0.6% | 8.1% | -11.0 | 8.1% | -10.3%
Cc1c(O)nc2ccccn2c1=O | -64.8* | 4.5% | -8.9% | -10.2 | -26.9% | 6.8%
CCN(CC)C(=O)CSc1nc2ccc(NC(=O)CSc3nccn3C)cc2s1 | -53.0* | 20.6µM* | 16.4µM* | 12.7 | -29.2% | 3.3%
O=C(Nc1cccc(S(=O)(=O)N2CCOCC2)c1)c1cccc(S(=O)(=O)N2CCCC2)c1 | 33.4 | -17.9% | -29.9% | -0.4 | -13.1% | -3.5%
Cc1cc2nc3c(=O)[nH]c(=O)nc-3n(CC(O)C(O)C(O)COP(=O)(O)O)c2cc1C (centres undefined) | · | · | · | · | · | 11.2%
COC(=O)C(CC(=O)c1ccc(Br)cc1)n1cccn1 (centres undefined) | 4.7 | -3.9% | -2.3% | -12.1 | -6.6% | 3.9%
CCOc1ccccc1NC(=O)c1cnc(N2CCOCC2)c2ccccc12 | · | · | 18.4µM* | · | 20.6µM* | 4.4%
CC1CCC(NC(=O)CN2C(=O)c3cccnc3Oc3ccc(Cl)cc32)CC1 (centres undefined) | 27.3 | ? | -2.9% | 11.3 | -25.2% | 5.5%
CCOC(=O)c1c(C)c(C(=O)Nc2ccc3c(c2)OCCO3)c(C)n1CC | 16.2 | 0.1% | 11.2µM* | 1.6 | 10µM* | 2.8%
COc1cccc(CCNC(=O)c2c(O)nc3cc(C)ccn3c2=O)c1 | · | · | 14.0% | · | 4.5% | 3.9%
Cc1ccc(-c2nn(-c3ccccc3)cc2C2SCC(=O)N2Cc2ccccc2)o1 (centres undefined) | -68.5* | ? | 8.2µM* | 17.5 | 13µM* | 7.6%
CC1=C(C(=O)N(C)C)CC(CC(=O)NC(c2ccccc2)c2ccccc2)C(=O)N1Cc1ccc(C(C)(C)C)cc1 (centres undefined) | -5.7 | · | 23.1µM* | · | ? | ·
CO/N=C(\Cn1ncc(N2CCCC2)c(Cl)c1=O)c1ccc(Cl)cc1 | -12.6 | -16.8% | 23.1µM* | 4.4 | 29.1µM* | 0.0%
COCOc1ccccc1C(=O)/C=C/c1ccccc1 | · | · | · | · | · | 0.6%
CC(c1ccco1)N(C(=O)c1ccccc1F)c1ccccn1 (centres undefined) | 2.8 | 12.8% | -7.0% | 16.4 | 11.3% | 0.0%

Bioassay records from PubChem.
